# Results published in PubChem BioAssay (NCI).
# “And” between values parts separate entries of the source, which are not always exact repeats. Equal entries are not always repeated. Compounds without any hit were thinned out: in the full panel of roughly 79,000, 15% have a hit. Some structures have more than one record in an assay (separate samples or runs), and their calls can disagree. The source made the active and inactive calls. No stated cut-off is given here; in the data, active means growth inhibition above about 70%; inactive means the rest.
# How the values were obtained:
# [1] = NCI Yeast Anticancer Drug Screen. Data for the rad50 strain (AID 155);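 further: 0% = growth of vehicle-only cultures of the same strain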; conditions: S. cerevisiae rad50 strain growth inhibition, stronger effect = higher value
# In short: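 Genetically altered yeast (DNA repair pathway); compound treatment; growth inhibition vs vehicle ctrl.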
# [2] = NCI Yeast Anticancer Drug Screen. Data for the mec2-1 strain (AID 157); conditions: S. cerevisiae mec2-1 strain, stronger effect = higher value
# In short: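 Strain: mec2-1 (DNA repair/cell cycle alteration). Compound exposure, then growth measured; inhibition expressed relative to vehicle.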
# [3] = NCI Yeast Anticancer Drug Screen. Data for the sgs1 mgt1 strain (AID 161);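 further: 0% = growth of cultures given vehicle only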; conditions: S. cerevisiae sgs1 mgt1 strain, stronger effect = higher value
# In short: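 Genetically altered yeast, compound exposure, growth inhibition relative to vehicle.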
# [4] = NCI Yeast Anticancer Drug Screen. Data for the cln2 rad14 strain (AID 165);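 further: 0% = growth equal to vehicle treated cultures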; conditions: S. cerevisiae cln2 rad14 strain, stronger effect = higher value
# In short: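 Compounds are applied to the cln2 rad14 yeast strain, and growth is then compared with that of vehicle-treated cultures to give inhibition.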
# [5] = NCI Yeast Anticancer Drug Screen. Data for the bub3 strain (AID 167); conditions: S. cerevisiae bub3 mutant strain, stronger effect = higher value
# In short: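 Yeast carrying a defined mutation is treated with each compound, and growth is compared with that of vehicle-exposed cells to give inhibition.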
# [6] = NCI Yeast Anticancer Drug Screen. Data for the mlh1 rad18 strain (AID 175); conditions: S. cerevisiae mlh1 rad18 strain growth inhibition, stronger effect = higher value
# In short: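 Read-out is yeast growth inhibition, calculated against vehicle-only controls. The compound was applied to a strain engineered with DNA damage repair alterations.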
# [7] = at 5.0 µM (retest, dose inferred, filed as 0.5)
# [8] = at 50.0 µM (retest, dose inferred, filed as 5.0)
SMILES,"growth inhibition [1, 7]","growth inhibition [1, 8]",growth inhibition ([1]; at 50.0 µM),"growth inhibition [2, 7]","growth inhibition [2, 8]",growth inhibition ([2]; at 50.0 µM),"growth inhibition [3, 7]","growth inhibition [3, 8]",growth inhibition ([3]; at 50.0 µM),"growth inhibition [4, 7]","growth inhibition [4, 8]",growth inhibition ([4]; at 50.0 µM),"growth inhibition [5, 7]","growth inhibition [5, 8]",growth inhibition ([5]; at 50.0 µM),"growth inhibition [6, 7]","growth inhibition [6, 8]",growth inhibition ([6]; at 50.0 µM)
C[C@H]1CC[C@H]([C@@H](C)[C@H]2[C@@H](O)C[C@H]3[C@@H]4CC[C@H]5C[C@@H](O)CC[C@]5(C)[C@H]4CC[C@]23C)NC1,32% (inactive) and 5% (inactive),94% (active) and 96% (active),91.3% (active) and 88.7% (active),19% (inactive) and 2% (inactive),98% (active) and 99% (active),91.8% (active) and 85.7% (active),23% (inactive) and 4% (inactive),98% (active) and 94% (active),92.5% (active) and 85.7% (active),23% (inactive) and 1% (inactive),97% (active) and 60% (inactive),91% (active) and 88.3% (active),24% (inactive) and 0% (inactive),98% (active) and 92% (active),92.1% (active) and 89.3% (active),28% (inactive) and -4% (inactive),97% (active) and 98% (active),84.5% (active) and 89.2% (active)
Nc1cc2c(cc1Cl)[nH]c(=O)c1cc(Cl)ccc12,46% (inactive),65% (inactive),86.2% (active),27% (inactive),14% (inactive),3.6% (inactive),26% (inactive),17% (inactive),18.3% (inactive),10% (inactive),6% (inactive),-0.9% (inactive),39% (inactive),10% (inactive),-11.3% (inactive),38% (inactive),40% (inactive),22.6% (inactive)
Nc1cc2ccc(O)cc2c2ccccc12,0% (inactive),81% (active),94.8% (active),4% (inactive),51% (inactive),86.2% (active),-1% (inactive),54% (inactive),91% (active),1% (inactive),34% (inactive),67.5% (inactive),2% (inactive),89% (active),93.4% (active),-1% (inactive),82% (active),94.7% (active)
CS(=O)(=O)OC1CC(n2ccc(=O)[nH]c2=O)OC1COC(c1ccccc1)(c1ccccc1)c1ccccc1 (centres undefined),-14% (inactive),95% (active),14.9% (inactive) and 97% (active),-4% (inactive),95% (active),-4.6% (inactive) and 97% (active),-17% (inactive),54% (inactive),11.3% (inactive) and 50.5% (inactive),0% (inactive),92% (active),2.9% (inactive) and 96.3% (active),-3% (inactive),86% (active),7.25% (inactive) and 97.8% (active),0% (inactive),97% (active),5.6% (inactive) and 97% (active)
O=[N+]([O-])c1ccc(SSc2ccc([N+](=O)[O-])cc2)cc1,35% (inactive) and 88% (active),98% (active),98.2% (active) and 65.7% (inactive),70% (active) and 99% (active),99% (active),98.9% (active) and 38.1% (inactive),91% (active) and 87% (active),99% (active) and 98% (active),99% (active) and 68.8% (inactive),27% (inactive) and 65% (inactive),97% (active),93.7% (active) and -34.6% (inactive),58% (inactive) and 98% (active),99% (active),98.5% (active) and 49.2% (inactive),70% (active) and 87% (active),98% (active),98.3% (active) and 69.6% (inactive)
CC(=O)OC1OC(CI)C(OC(C)=O)C(OC(C)=O)C1OC(C)=O (centres undefined),1% (inactive),38% (inactive),16.1% (inactive) and 5.95% (inactive),-1% (inactive),21% (inactive),17% (inactive) and 12.6% (inactive),-3% (inactive),19% (inactive),4.55% (inactive) and -11.6% (inactive),2% (inactive),49% (inactive),17.1% (inactive) and 5.75% (inactive),-5% (inactive),69% (inactive),19.8% (inactive) and 94% (active),-1% (inactive),25% (inactive),24.4% (inactive) and 9.3% (inactive)
O=C(O)C1(Cc2ccccc2)Cc2cc3c(cc2C1)CCC3,5% (inactive),5% (inactive),90% (active),-4% (inactive),-4% (inactive),92% (active),0% (inactive),0% (inactive),87.2% (active),2% (inactive),2% (inactive),89% (active),-17% (inactive),-17% (inactive),89.7% (active),8% (inactive),8% (inactive),84.8% (active)
C=CCN(CC=C)C(CC(=O)C(C)(C)C)=NCC,0% (inactive),-6% (inactive),-14.9% (inactive),-7% (inactive),6% (inactive),-7.85% (inactive),0% (inactive),-6% (inactive),-5.85% (inactive),1% (inactive),1% (inactive),36% (inactive),-3% (inactive),3% (inactive),-3.75% (inactive),-11% (inactive),1% (inactive),-22.6% (inactive)
O=c1c(O)cccc2cc(O)c(O)c(O)c12,9% (inactive) and 29% (inactive),90% (active) and 98% (active),89.2% (active) and 90.3% (active),-22% (inactive) and 25% (inactive),94% (active) and 98% (active),91.4% (active) and 91.2% (active),-4% (inactive) and 36% (inactive),92% (active) and 98% (active),89.7% (active) and 91.3% (active),12% (inactive) and 6% (inactive),91% (active) and 97% (active),85.5% (active) and 87.5% (active),5% (inactive) and 29% (inactive),94% (active) and 97% (active),87% (active) and 90.2% (active),-4% (inactive) and 48% (inactive),93% (active) and 97% (active),87.2% (active) and 91.1% (active)
Clc1cc(Cl)c(Cl)nn1,13% (inactive),83% (active),59.6% (inactive) and 86% (active),3% (inactive),38% (inactive),2.1% (inactive) and 44.9% (inactive),-1% (inactive),24% (inactive),3.1% (inactive) and 15.5% (inactive),-8% (inactive),25% (inactive),-7.45% (inactive) and 16.4% (inactive),6% (inactive),48% (inactive),18.6% (inactive) and 60.8% (inactive),1% (inactive),45% (inactive),15.8% (inactive) and 25% (inactive)
CC(C)(c1ccc(O)cc1)c1ccc(O)cc1,5% (inactive),59% (inactive) and 83% (active),69.5% (inactive) and 77.6% (active),10% (inactive) and 3% (inactive),34% (inactive) and 51% (inactive),58.6% (inactive) and 81.8% (active),-3% (inactive) and 4% (inactive),75% (active) and 51% (inactive),78.1% (active) and 64.6% (inactive),9% (inactive) and 16% (inactive),39% (inactive) and 78% (active),50.4% (inactive) and 71.2% (active),30% (inactive) and 5% (inactive),45% (inactive) and 64% (inactive),59.7% (inactive) and 81.1% (active),6% (inactive) and 4% (inactive),64% (inactive) and 68% (inactive),76.6% (active) and 87.7% (active)
CCC[CH2][Sn]1([CH2]CCC)[O]N=C(c2ccccc2)C(c2ccccc2)[O]1 (centres undefined),19% (inactive),19% (inactive),88.4% (active),20% (inactive),20% (inactive),87.8% (active),-1% (inactive),-1% (inactive),89.4% (active),8% (inactive),8% (inactive),79.7% (active),12% (inactive),12% (inactive),78.8% (active),12% (inactive),12% (inactive),79.9% (active)
O=C1CSC(=S)N1c1ccc(F)c(F)c1,4% (inactive),90% (active),97.5% (active),-12% (inactive),95% (active),97.2% (active),4% (inactive),94% (active),97% (active),-3% (inactive),43% (inactive),86.2% (active),0% (inactive),92% (active),96.3% (active),-3% (inactive),95% (active),96.4% (active)
